{"source": "the supplement of paper PMC8728848", "assay_in_all_cases": "glycan array binding signal (z-score within array); higher = stronger binding", "conditions_in_all_cases": "glycan notation: IUPAC condensed, linker removed", "key": {"[1]": {"biological_target": "Fuc(a1-2)Gal(b1-3)[Fuc(a1-4)]GlcNAc(b1-2)Man(a1-3)[Fuc(a1-2)Gal(b1-3)[Fuc(a1-4)]GlcNAc(b1-2)Man(a1-3)]Man(b1-4)GlcNAc(b1-4)GlcNAc", "how_it_was_run": "(§1)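 Negative Z-scores can be read as non-binding. The Z-score is calculated within each array and then averaged across arrays of one protein sequence at different concentrations or buffers and across linkers. Arrays, 3228 in all, were curated from the Consortium for Functional Glycomics database and kept only where the protein sequence was available.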"}, "[2]": {"biological_target": "Fuc(a1-2)Gal(b1-4)Fuc(a1-3)]GlcNAc(b1-2)Man(a1-3)[Fuc(a1-2)Gal(b1-4)[Fuc(a1-3)]GlcNAc(b1-2)Man(a1-6)]Man(b1-4)GlcNAc(b1-4)GlcNAc", "how_it_was_run": "as §1"}, "[3]": {"biological_target": "Fuc(a1-2)Gal(b1-4)GlcNAc(b1-2)Man(a1-3)[Fuc(a1-2)Gal(b1-4)GlcNAc(b1-2)Man(a1-6)]Man(b1-4)GlcNAc(b1-4)[Fuc(a1-6)]GlcNAc", "how_it_was_run": "as §1"}, "[4]": {"biological_target": "Fuc(a1-2)Gal(b1-4)[Fuc(a1-3)]GlcNAc", "how_it_was_run": "as §1"}, "[5]": {"biological_target": "Fuc(a1-2)Gal(b1-4)[Fuc(a1-3)]GlcNAc(b1-2)Man(a1-3)[Fuc(a1-2)Gal(b1-4)[Fuc(a1-3)]GlcNAc(b1-2)Man(a1-6)]Man(b1-4)GlcNAc(b1-4)GlcNAc", "how_it_was_run": "as §1"}, "[6]": {"biological_target": "Fuc(a1-2)[GalNAc(a1-3)]Gal(b1-3)GalNAc(a1-3)[Fuc(a1-2)]Gal(b1-4)GlcNAc", "how_it_was_run": "as §1"}, "[7]": {"biological_target": "Fuc(a1-2)[GalNAc(a1-3)]Gal(b1-3)GalNAc(b1-3)Gal(a1-4)Gal(b1-4)Glc", "how_it_was_run": "as §1"}, "[8]": {"biological_target": "Fuc(a1-2)[GalNAc(a1-3)]Gal(b1-4)GlcNAc(b1-3)Gal(b1-4)GlcNAc", "how_it_was_run": "as §1"}, "[9]": {"biological_target": "Fuc(a1-2)[GalNAc(a1-3)]Gal(b1-4)GlcNAc(b1-3)Gal(b1-4)GlcNAc(b1-3)Gal(b1-4)GlcNAc", "how_it_was_run": "as §1"}, "[10]": {"biological_target": "Fuc(a1-2)[GalNAc(a1-3)]Gal(b1-4)GlcNAc(b1-6)GalNAc", "how_it_was_run": "as §1"}, "[11]": {"biological_target": "Fuc(a1-2)[GalNAc(a1-4)]Gal(b1-4)GlcNAc", "how_it_was_run": "as §1"}, "[12]": {"biological_target": "Fuc(a1-3)[Gal(b1-4)]GlcNAc(b1-4)Gal(b1-4)[Fuc(a1-3)]GlcNAc(b1-4)Gal(b1-4)[Fuc(a1-3)]GlcNAc", "how_it_was_run": "as §1"}, "[13]": {"biological_target": "Fuc(a1-3)[Gal(b1-4)]GlcNAc(b1-6)[Gal(b1-3)GlcNAc(b1-3)]Gal(b1-4)Glc", "how_it_was_run": "as §1"}, "Gal(a1-3)Gal(b1-4)Glc": {"biological_target": "Gal(a1-3)Gal(b1-4)Glc", "how_it_was_run": "as §1"}, "Gal(b1-2)Gal": {"biological_target": "Gal(b1-2)Gal", "how_it_was_run": "as §1"}, "[14]": {"biological_target": "Gal(b1-3)Gal(b1-4)GlcNAc(b1-2)Man(a1-3)[Gal(b1-3)Gal(b1-4)GlcNAc(b1-2)Man(a1-6)]Man(b1-4)GlcNAc(b1-4)GlcNAc", "how_it_was_run": "as §1"}, "Gal(b1-3)GlcNAc(b1-2)Man": {"biological_target": "Gal(b1-3)GlcNAc(b1-2)Man", "how_it_was_run": "as §1"}, "[15]": {"biological_target": "Gal(b1-3)GlcNAc(b1-3)Gal(b1-4)GlcNAc(b1-6)[Gal(b1-3)GlcNAc(b1-3)]Gal(b1-4)Glc", "how_it_was_run": "as §1"}, "[16]": {"biological_target": "Gal(b1-3)[Fuc(a1-4)]GlcNAc(b1-2)Man(a1-3)[Gal(b1-3)[Fuc(a1-4)]GlcNAc(b1-2)Man(a1-6)]Man(b1-4)GlcNAc(b1-4)[Fuc(a1-6)]GlcNAc", "how_it_was_run": "as §1"}, "[17]": {"biological_target": "Gal(b1-3)[GlcNAc(b1-6)]GalNAc", "how_it_was_run": "as §1"}, "[18]": {"biological_target": "Gal(b1-3)[Neu5Ac(b2-6)]GalNAc", "how_it_was_run": "as §1"}, "[19]": {"biological_target": "Gal(b1-4)GlcNAc(b1-2)Man(a1-6)[GlcNAc(b1-2)Man(a1-3)]Man(b1-4)GlcNAc(b1-4)GlcNAc", "how_it_was_run": "as §1"}, "[20]": {"biological_target": "Gal(b1-4)GlcNAc(b1-2)[Gal(b1-4)GlcNAc(b1-6)]Man(a1-6)[GlcNAc(b1-4)][Gal(b1-4)GlcNAc(b1-2)[Gal(b1-4)GlcNAc(b1-4)]Man(a1-3)]Man(b1-4)GlcNAc(b1-4)[Fuc(a1-6)]GlcNAc", "how_it_was_run": "as §1"}, "[21]": {"biological_target": "Gal(b1-4)GlcNAc(b1-3)Gal(b1-4)GlcNAc(b1-3)Gal(b1-4)GlcNAc(b1-2)[Gal(b1-4)GlcNAc(b1-3)Gal(b1-4)GlcNAc(b1-3)Gal(b1-4)GlcNAc(b1-6)]Man(a1-6)[Gal(b1-4)GlcNAc(b1-3)Gal(b1-4)GlcNAc(b1-3)Gal(b1-4)GlcNAc(b1-2)Man(a1-3)]Man(b1-4)GlcNAc(b1-4)[Fuc(a1-6)]GlcNAc", "how_it_was_run": "as §1"}, "[22]": {"biological_target": "Gal(b1-4)GlcNAc(b1-3)Gal(b1-4)GlcNAc(b1-3)Gal(b1-4)GlcNAc(b1-3)Gal(b1-4)GlcNAc(b1-3)Gal(b1-4)GlcNAc(b1-2)Man(a1-3)[Gal(b1-4)GlcNAc(b1-3)Gal(b1-4)GlcNAc(b1-3)Gal(b1-4)GlcNAc(b1-3)Gal(b1-4)GlcNAc(b1-3)Gal(b1-4)GlcNAc(b1-2)Man(a1-6)]Man(b1-4)GlcNAc(b1-4)[Fuc(a1-6)]GlcNAc", "how_it_was_run": "as §1"}, "Gal3S6S(b1-4)GlcNAc": {"biological_target": "Gal3S6S(b1-4)GlcNAc", "how_it_was_run": "as §1"}, "Gal4S(b1-4)GlcNAc": {"biological_target": "Gal4S(b1-4)GlcNAc", "how_it_was_run": "as §1"}, "Gal6S(b1-3)GlcNAc6S": {"biological_target": "Gal6S(b1-3)GlcNAc6S", "how_it_was_run": "as §1"}}, "note": "About 410 targets per protein were measured; listed, in parts, are those with the strongest signals and a random draw of the rest."}
{"binder": "HPA (Helix pomatia), Q575S3 (protein) MWAHLTGLLLICALSLSAAQRAQTGEIDCGSDSSWPKDPSDNPNRDNTREIVKHVTFSPQFCREPKVILSVTTLDAEHTKNLRYEARLKSVSPSGLSASCYSWHDGTIYRMKLSWLAVED", "values": [{"measurement": "glycan array binding signal (z-score)", "setting": "[1]", "value": -0.229}, {"measurement": "glycan array binding signal (z-score)", "setting": "[2]", "value": -0.186}, {"measurement": "glycan array binding signal (z-score)", "setting": "[3]", "value": -0.229}, {"measurement": "glycan array binding signal (z-score)", "setting": "[4]", "value": -0.264}, {"measurement": "glycan array binding signal (z-score)", "setting": "[5]", "value": -0.221}, {"measurement": "glycan array binding signal (z-score)", "setting": "[6]", "value": 4.9}, {"measurement": "glycan array binding signal (z-score)", "setting": "[7]", "value": 4.46}, {"measurement": "glycan array binding signal (z-score)", "setting": "[8]", "value": 4.44}, {"measurement": "glycan array binding signal (z-score)", "setting": "[9]", "value": 4.28}, {"measurement": "glycan array binding signal (z-score)", "setting": "[10]", "value": 2.54}, {"measurement": "glycan array binding signal (z-score)", "setting": "[11]", "value": 5.52}, {"measurement": "glycan array binding signal (z-score)", "setting": "[12]", "value": -0.271}, {"measurement": "glycan array binding signal (z-score)", "setting": "[13]", "value": -0.251}, {"measurement": "glycan array binding signal (z-score)", "setting": "Gal(a1-3)Gal(b1-4)Glc", "value": -0.261}, {"measurement": "glycan array binding signal (z-score)", "setting": "Gal(b1-2)Gal", "value": -0.259}, {"measurement": "glycan array binding signal (z-score)", "setting": "[14]", "value": -0.266}, {"measurement": "glycan array binding signal (z-score)", "setting": "Gal(b1-3)GlcNAc(b1-2)Man", "value": 0.558}, {"measurement": "glycan array binding signal (z-score)", "setting": "[15]", "value": -0.246}, {"measurement": "glycan array binding signal (z-score)", "setting": "[16]", "value": -0.227}, {"measurement": "glycan array binding signal (z-score)", "setting": "[17]", "value": -0.265}, {"measurement": "glycan array binding signal (z-score)", "setting": "[18]", "value": -0.268}, {"measurement": "glycan array binding signal (z-score)", "setting": "[19]", "value": -0.239}, {"measurement": "glycan array binding signal (z-score)", "setting": "[20]", "value": -0.252}, {"measurement": "glycan array binding signal (z-score)", "setting": "[21]", "value": -0.25}, {"measurement": "glycan array binding signal (z-score)", "setting": "[22]", "value": -0.253}, {"measurement": "glycan array binding signal (z-score)", "setting": "Gal3S6S(b1-4)GlcNAc", "value": -0.266}, {"measurement": "glycan array binding signal (z-score)", "setting": "Gal4S(b1-4)GlcNAc", "value": -0.267}, {"measurement": "glycan array binding signal (z-score)", "setting": "Gal6S(b1-3)GlcNAc6S", "value": -0.242}]}
